Assay [1] can be described thus: qHTS assay to identify small molecule antagonists of the estrogen related receptor (ERR) signaling pathway from Tox21 library - cell viability counter screen (AID 1224834). Also: nearly all actives have a fitted effect of over 30% in size. The method in brief: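 In this quantitative HTS format, ERR cells receive compounds in DMSO and are incubated for 17.5 h at 37 C. Live-cell protease activity is then detected with CellTiter-Fluor.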
In general terms: qHTS replaces the single test concentration by a dilution series.

The target of assay [2] is Luciferin 4-monooxygenase (Photinus pyralis) (UniProt P08659). Kind of assay: qHTS assay to identify small molecule inhibitors of firefly luciferase (AID 1224835). Also: nearly all actives have a fitted effect of over 25% in size. An outline of the steps: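 Biochemical qHTS: compounds run as interplate titrations against purified firefly enzyme, with D-luciferin and ATP each at its KM concentration. Light output recorded by CCD imaging.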

Assay [3] has as its target Nuclear receptor subfamily 1 group I member 3 (Homo sapiens) (UniProt Q14994). Kind of assay: qHTS assay to identify small molecule agonists of the constitutive androstane receptor (CAR) signaling pathway (AID 1224839). Also: nearly all actives have a fitted effect of over 15% in size. The method in brief: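 Using human hepatoma HepG2 cells engineered with hCAR and a CYP2B6-2.2kb reporter, 15-concentration compound series were incubated 24 h alongside PK11195 at 0.75 uM final, with luminescence quantified afterwards.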

Assay [4] in a line: qHTS assay to identify small molecule antagonists of the estrogen related receptor signaling pathway with the pleiotropic PPARgamma coactivator (PGC) from Tox21 10K library - cell viability counter screen (AID 1224840; active = well fitted cell-killing curve with a large enough effect in the repeat runs, not every such curve was filed as active; also: nearly all actives have a fitted effect of over 40% in size). The method in brief:
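Viability counter screen, PGC/ERR cells: 17.5 h compound exposure at 37 C, CellTiter-Fluor fluorescence endpoint.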

Assay [5] in a line: qHTS assay to identify small molecule agonists of the estrogen related receptor signaling pathway with the pleiotropic PPARgamma coactivator (PGC) from Tox21 10K library (AID 1224842). Also: nearly all actives have a fitted effect of over 15% in size. An outline of the steps:
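PGC/ERR reporter cell line, 2,000 cells per well, incubated 6 h at 37 C before 23 nL compound in DMSO was added. After 18 h at 37 C, One-Glo luminescence read following 30 min at room temperature.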

Assay [6] addresses Thyrotropin receptor (Homo sapiens) (UniProt P16473). Kind of assay: qHTS assay to identify small molecule agonists of the thyroid stimulating hormone receptor (TSHR) signaling pathway (AID 1224843; calls by dose curve; also: nearly all actives have a fitted effect of over 45% in size). The method in brief: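 HEK293/TSHR, 800 cells/well; cpd 30 min RT; add cAMP-d2 + anti-cAMP-cryptate, 1 h RT; fluorescence read on plate reader. 15-pt titration, n=3.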
The target of assay [7] is Nuclear receptor subfamily 1 group I member 3 (Homo sapiens) (UniProt Q14994). Kind of assay: qHTS assay to identify small molecule antagonists of the constitutive androstane receptor (CAR) signaling pathway (AID 1224838). Also: nearly all actives have a fitted effect of over 40% in size. An outline of the steps:
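CITCO-stimulated (50 nM final) HepG2 cells stably transfected with hCAR and CYP2B6-2.2kb luciferase were exposed to compounds at 15 concentrations for 24 h at 37 C/5% CO2. A luciferase reagent was added and luminescence recorded after 30 min.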

A short description of assay [8]: qHTS assay to identify small molecule antagonists of the estrogen related receptor signaling pathway with the pleiotropic PPARgamma coactivator (PGC) from Tox21 10K library (AID 1224841; call rule not given here; also: actives are mostly falling curves and most rising ones were filed inactive; nearly all actives have a fitted effect of over 50% in size). The method in brief:
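In the PGC/ERR line, DMSO solutions of test chemicals are pin-delivered to 2,000 cells/well six hours after dispensing. Following eighteen hours' incubation, One-Glo reagent is added and luminescence recorded.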

Assay [9] can be described thus: qHTS assay to identify small molecule agonists of the constitutive androstane receptor (CAR) signaling pathway - cell viability counter screen (AID 1224836). Also: nearly all actives have a fitted effect of over 45% in size. An outline of the steps: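 Multiplexed viability check: HepG2-CYP2B6-hCAR cells, 15-point compound dosing, 0.75 uM PK11195 final, 23 h at 37 C, CellTiter-Fluor fluorescence.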
A short description of assay [10]: qHTS assay to identify small molecule antagonists of the constitutive androstane receptor (CAR) signaling pathway - cell viability counter screen (AID 1224837). Also: nearly all actives have a fitted effect of over 45% in size. An outline of the steps: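 In quantitative HTS format, compounds at 15 concentrations were applied to HepG2 cells double-transfected with hCAR and CYP2B6-2.2kb under 50 nM CITCO stimulation; live-cell protease activity was read after 23 hr via CellTiter-Fluor.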

Several values for one entry are separate records, joined by “and”; a condition that tells them apart may be missing. Equal values may be shown once. Results filed as inconclusive are left out. The source holds several records for some structures; these can differ, active in one and inactive in another. Activity calls are given as the source filed them. Unless noted, calls follow the shape of the dose curve; as a rule, active = well fitted curve in the direction sought with a large enough effect in the repeat runs; inconclusive = weak or mixed curves; inactive = no such curve, though single readings can be large; an effect the other way counts as inactive or inconclusive.
% is scaled to controls: 0 for no effect and ±100 for the full control effect; potency is read from the fitted curve at half-maximal effect.

Chain of Luciferin 4-monooxygenase (Photinus pyralis) (P08659 whole entry, looked up): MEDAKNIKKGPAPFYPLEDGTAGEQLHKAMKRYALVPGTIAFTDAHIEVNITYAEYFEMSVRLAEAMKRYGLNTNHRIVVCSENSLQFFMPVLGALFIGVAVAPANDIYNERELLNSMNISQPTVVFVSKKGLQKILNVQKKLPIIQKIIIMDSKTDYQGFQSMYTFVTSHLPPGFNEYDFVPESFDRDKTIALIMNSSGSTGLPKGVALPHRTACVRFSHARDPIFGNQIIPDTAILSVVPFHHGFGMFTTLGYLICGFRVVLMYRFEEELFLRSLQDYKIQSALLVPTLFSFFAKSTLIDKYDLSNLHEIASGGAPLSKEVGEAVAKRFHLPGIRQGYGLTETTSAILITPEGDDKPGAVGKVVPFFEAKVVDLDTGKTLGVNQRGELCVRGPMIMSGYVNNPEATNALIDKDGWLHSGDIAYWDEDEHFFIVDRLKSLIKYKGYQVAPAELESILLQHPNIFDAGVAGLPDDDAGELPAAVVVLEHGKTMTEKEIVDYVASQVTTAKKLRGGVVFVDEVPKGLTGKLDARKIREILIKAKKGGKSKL
Chain of Thyrotropin receptor (Homo sapiens) (P16473 whole entry, looked up): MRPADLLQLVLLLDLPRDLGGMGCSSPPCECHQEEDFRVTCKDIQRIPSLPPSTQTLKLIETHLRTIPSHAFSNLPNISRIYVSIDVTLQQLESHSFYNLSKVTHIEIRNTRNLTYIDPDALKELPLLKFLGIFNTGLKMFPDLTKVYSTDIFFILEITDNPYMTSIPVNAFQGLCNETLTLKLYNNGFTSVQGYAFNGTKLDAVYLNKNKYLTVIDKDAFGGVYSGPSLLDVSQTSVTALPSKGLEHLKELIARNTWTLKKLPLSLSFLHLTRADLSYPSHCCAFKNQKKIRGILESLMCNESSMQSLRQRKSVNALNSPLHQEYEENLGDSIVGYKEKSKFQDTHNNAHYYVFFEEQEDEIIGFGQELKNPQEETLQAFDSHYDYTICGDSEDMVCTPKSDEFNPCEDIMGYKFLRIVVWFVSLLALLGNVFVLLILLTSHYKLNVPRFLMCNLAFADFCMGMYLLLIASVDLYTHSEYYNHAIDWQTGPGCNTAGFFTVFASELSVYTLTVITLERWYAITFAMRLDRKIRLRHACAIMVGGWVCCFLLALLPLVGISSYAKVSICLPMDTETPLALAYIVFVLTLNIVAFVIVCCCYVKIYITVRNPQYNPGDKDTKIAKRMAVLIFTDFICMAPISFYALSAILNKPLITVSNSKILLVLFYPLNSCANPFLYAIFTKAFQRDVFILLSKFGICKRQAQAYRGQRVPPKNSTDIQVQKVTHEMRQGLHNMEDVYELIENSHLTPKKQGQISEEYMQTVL
Chain of Nuclear receptor subfamily 1 group I member 3 (Homo sapiens) (Q14994 whole entry, looked up): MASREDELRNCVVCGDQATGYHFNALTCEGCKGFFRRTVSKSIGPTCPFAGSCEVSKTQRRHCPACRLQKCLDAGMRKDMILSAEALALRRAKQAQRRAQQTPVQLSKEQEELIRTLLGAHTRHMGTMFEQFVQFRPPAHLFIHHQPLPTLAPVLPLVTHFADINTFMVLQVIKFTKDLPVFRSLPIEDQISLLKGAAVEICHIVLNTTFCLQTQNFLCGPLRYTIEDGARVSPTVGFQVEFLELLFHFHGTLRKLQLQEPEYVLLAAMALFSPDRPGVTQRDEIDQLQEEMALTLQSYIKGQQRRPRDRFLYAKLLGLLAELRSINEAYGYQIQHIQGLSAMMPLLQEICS

In the case of `CCCCCCCCCCCCCCCC[N+](C)(C)CCN(Cc1ccc(OC)cc1)c1ncccn1`, the Potency in assay [1] is 29.8 µM (active). In addition, the Potency entry in assay [2], in assay [3], in assay [4], in assay [5] and in assay [6] was “inactive” each time.
As to `NC(=O)N1C(=O)C(C(=O)c2cc(Cl)cs2)c2cc(F)c(Cl)cc21` (centres undefined), the Potency was 27.3 µM (active) in assay [1], 71 µM (active) in assay [2], 30.6 µM (active) in [4] and 38.6 µM (active) in [8]. Further, the Potency result in assay [7], in assay [3], in assay [5] and in [6] was “inactive” throughout.
`NC(=O)C1(N2CCCCC2)CCN(CCCN2c3ccccc3CCc3ccc(Cl)cc32)CC1`: the Potency in assay [1] is 29.8 µM (active); in assay [4], 26.6 µM (active). The Potency result in assay [2] and in assay [3] was “inactive” in each case.
For `CCN(CCC#N)c1ccc(N=Nc2c(Cl)cc([N+](=O)[O-])cc2Cl)cc1`, the Potency is 15.4 µM (active) in [1] and 63.3 µM (active) in [2]. Besides, the Potency entry in [7], in [3], in assay [8] and in assay [5] was “inactive” in each case.
`O=C(O)c1cc(O)c2c(c1)C(=O)c1cccc(O)c1C2=O`: the Potency result in assay [1], in assay [2], in assay [7], in [3], in [4] and in [6] was “inactive” throughout.
Turning to `Oc1ccc(N=Nc2ccccc2)cc1`, the Potency was 49.2 µM (active) in assay [1]; 9.06 µM (active) in assay [2]; 27.7 µM (active) in assay [3]; 27.7 µM (active) in assay [4]; 49.2 µM (active) in assay [6]. Further, the Potency entry in assay [7] was “inactive”.
Turning to `Oc1ccc(Cl)cc1Sc1cc(Cl)ccc1O`, the Potency in assay [1] is 30.6 µM (active) and 26.6 µM (active); in [7], 68.5 µM (active); in assay [8] it was 13.7 µM (active) and 10.6 µM (active). Also, the Potency result in assay [2], in assay [3] and in [5] was “inactive” in each case.
Regarding `CC(C)(C)CC(C)(C)c1ccc(OCCOCC[N+](C)(C)Cc2ccccc2)cc1`, the Potency in assay [1] was 48.5 µM (active) and 13.3 µM (active); in assay [4], 48.5 µM (active); in assay [8], 27.3 µM (active) and 6.68 µM (active); in assay [6], 13.7 µM (active) and 11.9 µM (active). The Potency entry in [2] and in assay [5] was “inactive” throughout.
Regarding `C[C@@H](NCCCc1cccc(C(F)(F)F)c1)c1cccc2ccccc12`, the Potency in assay [1] was 29.8 µM (active). In addition, the Potency entry in assay [2], in assay [3], in assay [8], in assay [5] and in [6] was “inactive” throughout.
For the compound `NC(=NCCCCCCN=C(N)/N=C(\N)Nc1ccc(Cl)cc1)/N=C(\N)Nc1ccc(Cl)cc1`, the Potency in assay [1] is 54.2 µM (active) [middle of 4 runs]; in assay [7], 60.8 µM (active) and inactive; in [4], 54 µM (active) [middle of 4 runs]. The Potency result in assay [2] and in [6] was “inactive” throughout.
For the compound `CS(=O)(=O)CCNCc1ccc(-c2ccc3ncnc(Nc4ccc(OCc5cccc(F)c5)c(Cl)c4)c3c2)o1`, the Potency in [1] is 6.68 µM (active); in [4] it was 33.5 µM (active). The Potency entry in [2], in assay [7], in [3], in assay [5] and in [6] was “inactive” each time.
Take `c1ccc(CSCc2ccccc2)cc1`: the Potency entry in assay [1], in assay [9], in assay [10], in assay [7] and in assay [4] was “inactive” each time.
Turning to `Fc1ccc([C@@H]2CCNC[C@H]2COc2ccc3c(c2)OCO3)cc1`, the Potency result in [2], in assay [9], in assay [10], in assay [7], in assay [3] and in [4] was “inactive” in each case.
On to `[Cl][Au]([Cl])[Cl]`, for which the Potency in assay [1] is 27.3 µM (active); in assay [9], 7.7 µM (active); in assay [10], 3.86 µM (active); in [4], 7.7 µM (active); in assay [8] it was 1.72 µM (active). For the same compound, in assay [5], the Potency result is “inactive”.
As for `On1ccccc1=S`, the Potency in assay [1] was 1.71 µM (active); in assay [9] it was 1.21 µM (active); in assay [10] it was 0.762 µM (active); in [4], 0.605 µM (active); in assay [8] it was 3.4 µM (active). Further, in assay [5], the Potency entry was “inactive”.
As to `S=c1[nH]c2ccccc2s1`, the Potency in assay [2] was 39.9 µM (active); in assay [3] it was 54.5 µM (active); in assay [8] it was 6.11 µM (active). The Potency entry in assay [9], in assay [10], in [7] and in assay [5] was “inactive” in each case.
In the case of `CCc1oc2ccccc2c1C(=O)c1cc(Br)c(O)c(Br)c1`, the Potency result in [2], in assay [9], in assay [10], in [7], in assay [3] and in [4] was “inactive” throughout. Moreover, the Potency result in assay [6] is “inactive”.
Take `Oc1cccc(-c2c3nc(c(-c4cccc(O)c4)c4ccc([nH]4)c(-c4cccc(O)c4)c4nc(c(-c5cccc(O)c5)c5ccc2[nH]5)CC4)C=C3)c1`: the Potency in [1] is 10.6 µM (active); in [10], 5.31 µM (active); in assay [4], 10.6 µM (active). The Potency entry in assay [7] and in [3] was “inactive” in each case.
For `CCCCCCCCCCCCCCCC(=O)OC[C@H](O)[C@H]1OC(=O)C(O)=C1O`, in [2], the Potency is 63.3 µM (active). Also, the Potency result in [9], in assay [10], in assay [7], in [3], in assay [4] and in assay [8] was “inactive” each time. Further, the Potency result in assay [5] and in assay [6] was “inactive” throughout.
On to `CC1=C(/C=C/C(C)=C/C=C/C(C)=C/C=O)C(C)(C)CCC1`, for which the Potency in [1] was 27.1 µM (active); in assay [9], 54.2 µM (active); in assay [10] it was 68.2 µM (active); in assay [3], 15.3 µM (active); in assay [4], 54.2 µM (active); in assay [6], 6.82 µM (active).
As for `CCCCCCCC[N+](CCCCCCCC)(CCCCCCCC)CCCCCCCC`, the Potency is 24.3 µM (active) in assay [1], 9.67 µM (active) in assay [10], 21.6 µM (active) in [7] and 21.6 µM (active) in assay [4]. In addition, the Potency result in assay [3] and in assay [5] was “inactive” throughout.
In the case of `CCCC1O[C@@H]2C[C@H]3[C@@H]4CCC5=CC(=O)C=C[C@]5(C)[C@H]4[C@@H](O)C[C@]3(C)[C@]2(C(=O)CO)O1` (some centres undefined), the Potency result in [2], in [9], in [10], in assay [7], in assay [3] and in assay [4] was “inactive” in each case. The Potency entry in assay [5] was “inactive”. Further, the Potency in assay [8] was 48.6 µM (active).
For the compound `Cc1nc(-c2ccc3c(c2)CCN(CCC2CCC(NC(=O)/C=C/c4ccc(F)cc4)CC2)CC3)no1` (centres undefined), the Potency entry in assay [2], in assay [9], in [10], in assay [7], in assay [3] and in [4] was “inactive” in each case. Besides, in [6], the Potency entry is “inactive”.
For the compound `COc1ccc(C(=O)/C(Br)=C\C(=O)O)cc1`, the values for the Potency in assay [1] and in assay [5] were 54.5 µM (active) and 24.3 µM (active), respectively. Besides, the Potency entry in [10], in assay [7], in assay [8] and in [6] was “inactive” throughout.
With `O=c1c(-c2ccccc2)c1-c1ccccc1`, the Potency is 8.41 µM (active) in [1] and 9.44 µM (active) in assay [8]. For the same compound, the Potency entry in assay [10] and in [5] was “inactive” in each case.
